Test results taken from PubChem BioAssay (Tox21).
Records with an inconclusive call do not appear. Entries that show only a call come without a potency. The source made the active and inactive calls. Calls come from the whole dose curve.

Experiment: p53 small molecule agonists, cell-based qHTS assay with rat liver microsomes (AID 1963578)
Conditions: HCT-116 p53RE-bla, beta-lactamase ratio, 16 h; series mostly up to 66 µM
Text: U.S. Tox21 Program National Center for Advancing Translational Sciences [NCATS] Division of Preclinical Innovation [DPI] U.S. Environmental Protection Agency [EPA] National Institutes of Environmental Health Sciences [NIEHS] National Toxicology Program [NTP] U.S. Food and Drug Administration [FDA] Tox21 Assay Overview: p53, a tumor suppressor protein, is activated following cellular insult, including DNA damage and other cellular stresses. The activation of p53 regulates cell fate by inducing DNA repair, cell cycle arrest, apoptosis, or cellular senescence. The activation of p53, therefore, is a good indicator of DNA damage and other cellular stresses. […] The activation of the reporter gene under culture conditions can be detected by fluorescence intensity. This cell line was used to screen the Tox21 10K compound library in the condition of presence of rat liver microsomes and to identify agonists that activate the p53 signaling pathway after in vitro metabolic activation (Ooka et al., Archive of Toxicology 96:1975-1987, 2022).
Tox21 Assay Protocol Summary: The p53RE-bla cells were dispensed at 4,000cells/3ul/well in 1536-well black-clear bottom plates. After the assay plates were incubated at 37 C, 5% CO2 incubator for 5 hours, 23 nL of compounds dissolved in DMSO, positive controls or DMSO only was transferred to the assay plate. Following compound addition, 3 uL of rat liver microsomes (Molecular Toxicology, Boone, NC) at final concentration of 0.5 mg/mL and 1uL of Beta-Nicotinamide adenine dinucleotide 2-phosphate (NADPH) at final concentration of 0.5 mg/mL were transferred to the assay plate. The plates were incubated at 37 C for 16 hours. 1 uL of LiveBLAzer detection mixture was added to each well and the plates were incubated at room temperature in the dark for 2 h.

Compound	Potency
OB(O)O	inactive
Cc1cccc(C)c1O	inactive
C=Cc1cccc(C)c1	inactive
CC(C)(C)[C@@H](O)[C@@H](Cc1ccc(Cl)cc1)n1cncn1	inactive
CCCCOC(=O)c1ccc(N)cc1	inactive
COc1ccc(OC)cc1	inactive
COc1ccc(C(=O)c2ccccc2O)c(O)c1	inactive
CCC(=O)/C=C/C1C(C)=CCCC1(C)C (stereo not given)	inactive
C=CCOC(=O)CC(C)C	inactive
OCCc1ccccc1	inactive
Oc1ccccc1	inactive
CCCCC/C=C\C/C=C\CCCCCCCC(=O)OC	inactive
CC1(C)S[C@@H]2[C@H](NC(=O)COc3ccccc3)C(=O)N2[C@H]1C(=O)O	inactive
CC(C)(CO)COC(=O)C(C)(C)CO	inactive
NC(=O)c1cccnc1	inactive
CC(=O)Nc1ccc2c(c1)Cc1cc(NC(C)=O)ccc1-2	inactive
O=C(O)CCCCC1CCSS1 (stereo not given)	inactive
CC(=O)c1nccs1	inactive
Nc1nc2ccccc2[nH]1	inactive
COC(=O)[C@H]1[C@H]2C[C@@H]3c4[nH]c5cc(OC)ccc5c4CCN3C[C@H]2C[C@@H](OC(=O)c2cc(OC)c(OC)c(OC)c2)[C@@H]1OC	inactive

Compound	Potency
NC(=O)c1cnccn1	inactive
COc1ccc(O)cc1	inactive
NC(N)=Nc1nc(CSCC/C(N)=N/S(N)(=O)=O)cs1	inactive
Cc1ncc[nH]1	inactive
C=C(C)C(=O)OCCOC(=O)C(=C)C	inactive
C[C@]12C=CC(=O)C=C1CC[C@@H]1[C@@H]2C(=O)C[C@@]2(C)[C@H]1CC[C@]2(O)C(=O)CO	inactive
CCCCCCCCCCCCCO	inactive
CCN(CCN)c1cccc(C)c1	inactive
CCCCC/C(C=O)=C\c1ccccc1	inactive
C[C@]12CC[C@@H]3c4ccc(O)cc4CC[C@H]3[C@@H]1CC[C@@H]2O	inactive
CCOC(=O)c1ccc(O)cc1	inactive
CCCCCCCCCCCC(=O)OC	inactive
NC(=O)/N=N/C(N)=O	inactive
CC(=O)O[C@]1(C(C)=O)CC[C@H]2[C@@H]3C[C@H](C)C4=CC(=O)CC[C@]4(C)[C@H]3CC[C@@]21C	inactive
CCC(C)(O)CCCC(C)C (stereo not given)	inactive
CN(C)c1ccc(C(=C2C=CC(=[N+](C)C)C=C2)c2ccccc2)cc1	inactive
C=C(C)CC(C)(C)C	inactive
CCCCCCCCCCCCCC(=O)O	inactive
CC(O)CN(CCN(CC(C)O)CC(C)O)CC(C)O (stereo not given)	inactive
O=C(O)c1ccc2c(c1)C(=O)OC2=O	inactive
